According to publication PMC7862700, “An all-to-all approach to the identification of sequence-specific readers for epigenetic DNA modifications on cytosine”:

Tests used:
Assay in all cases: DAPPL (digital affinity profiling via proximity ligation, sequencing); 10 mM Tris-HCl pH 7.5, 50 mM NaCl, 1 mM DTT, 4% glycerol, room temperature, 30 min; GST-TFs on glutathione beads, 16-mer random dsDNA library, 0.1% formaldehyde crosslink after washing; high values mean tight binding
Conditions in all cases: protein: recombinant; tags: N-terminal GST; dsDNA, one strand shown
FLI1 = molecular target: T1, FLI1 (Homo sapiens, UniProt Q01543 1-452)
T1 sequence: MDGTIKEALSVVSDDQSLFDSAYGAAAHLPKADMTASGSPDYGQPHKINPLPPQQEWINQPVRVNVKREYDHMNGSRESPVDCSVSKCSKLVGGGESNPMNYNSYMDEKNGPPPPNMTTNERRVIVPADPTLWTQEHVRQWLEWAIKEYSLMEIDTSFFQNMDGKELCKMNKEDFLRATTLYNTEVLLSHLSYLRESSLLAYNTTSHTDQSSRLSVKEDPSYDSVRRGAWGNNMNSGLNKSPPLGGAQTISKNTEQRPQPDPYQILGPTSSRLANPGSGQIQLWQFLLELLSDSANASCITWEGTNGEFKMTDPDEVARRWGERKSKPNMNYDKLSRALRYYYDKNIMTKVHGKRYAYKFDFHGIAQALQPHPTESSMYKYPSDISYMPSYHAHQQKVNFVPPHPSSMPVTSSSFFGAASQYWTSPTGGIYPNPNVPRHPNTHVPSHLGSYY
Procedure, shortened: (§1)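 Pools were built from human transcription factors expressed in yeast as GST fusions, captured on glutathione beads and DNA-barcoded, along with a tag-only sample. Incubation with 200 nmole of a 16-mer random double-stranded DNA library lasted 30 min at room temperature in Tris/NaCl/DTT/glycerol buffer, and was followed by washing, 0.1% formaldehyde crosslinking, proximity ligation, PCR amplification and Illumina NextSeq500 sequencing. Binding signal is the quotient of each hexamer's read frequency for a factor and its frequency for the tag-only sample.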

ELK1 = molecular target: T2, ELK1 (Homo sapiens, UniProt P19419 1-428)
T2 sequence: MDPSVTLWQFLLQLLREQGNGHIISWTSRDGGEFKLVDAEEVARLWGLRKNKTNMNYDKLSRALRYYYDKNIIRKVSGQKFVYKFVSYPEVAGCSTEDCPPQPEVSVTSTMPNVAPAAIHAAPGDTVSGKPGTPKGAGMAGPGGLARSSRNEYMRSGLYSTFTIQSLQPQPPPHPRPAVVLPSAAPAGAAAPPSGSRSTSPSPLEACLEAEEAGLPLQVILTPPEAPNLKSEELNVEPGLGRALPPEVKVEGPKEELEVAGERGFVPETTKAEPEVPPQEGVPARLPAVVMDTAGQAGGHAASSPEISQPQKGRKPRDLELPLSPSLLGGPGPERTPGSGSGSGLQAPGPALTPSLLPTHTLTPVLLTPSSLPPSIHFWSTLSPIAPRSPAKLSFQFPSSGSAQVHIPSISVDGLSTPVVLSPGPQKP
Procedure, shortened: as §1

GABPA = molecular target: T3, GABPA (Homo sapiens, UniProt Q06546 1-454)
T3 sequence: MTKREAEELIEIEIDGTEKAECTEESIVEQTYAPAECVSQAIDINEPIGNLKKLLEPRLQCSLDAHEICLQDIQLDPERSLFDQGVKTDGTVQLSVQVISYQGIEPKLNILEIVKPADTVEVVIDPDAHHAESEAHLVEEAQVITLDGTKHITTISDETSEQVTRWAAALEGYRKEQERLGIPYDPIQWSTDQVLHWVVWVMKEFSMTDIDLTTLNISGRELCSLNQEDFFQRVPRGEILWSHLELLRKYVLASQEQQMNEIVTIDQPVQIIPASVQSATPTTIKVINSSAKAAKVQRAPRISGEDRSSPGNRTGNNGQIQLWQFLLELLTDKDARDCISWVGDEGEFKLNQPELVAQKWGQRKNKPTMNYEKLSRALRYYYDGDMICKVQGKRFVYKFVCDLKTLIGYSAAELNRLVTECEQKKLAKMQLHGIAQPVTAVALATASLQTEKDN
Procedure, shortened: as §1

ERG = molecular target: T4, ERG (Homo sapiens, UniProt P11308 1-479)
T4 sequence: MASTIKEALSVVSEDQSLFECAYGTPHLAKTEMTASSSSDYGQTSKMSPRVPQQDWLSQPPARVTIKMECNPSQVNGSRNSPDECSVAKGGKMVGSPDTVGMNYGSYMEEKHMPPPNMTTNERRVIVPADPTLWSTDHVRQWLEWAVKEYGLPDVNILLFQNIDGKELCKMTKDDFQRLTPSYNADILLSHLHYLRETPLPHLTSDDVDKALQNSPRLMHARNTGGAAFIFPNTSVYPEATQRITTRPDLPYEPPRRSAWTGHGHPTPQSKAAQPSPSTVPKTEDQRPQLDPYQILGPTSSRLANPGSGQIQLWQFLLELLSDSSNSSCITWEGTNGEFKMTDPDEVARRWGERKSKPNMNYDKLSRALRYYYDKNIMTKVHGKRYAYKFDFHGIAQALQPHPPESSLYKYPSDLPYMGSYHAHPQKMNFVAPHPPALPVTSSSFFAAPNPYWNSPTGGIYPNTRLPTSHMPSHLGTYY
Procedure, shortened: as §1

ELF1 = ELF1 (Homo sapiens, UniProt P32519 1-619)
Sequence of ELF1 (P32519 whole entry): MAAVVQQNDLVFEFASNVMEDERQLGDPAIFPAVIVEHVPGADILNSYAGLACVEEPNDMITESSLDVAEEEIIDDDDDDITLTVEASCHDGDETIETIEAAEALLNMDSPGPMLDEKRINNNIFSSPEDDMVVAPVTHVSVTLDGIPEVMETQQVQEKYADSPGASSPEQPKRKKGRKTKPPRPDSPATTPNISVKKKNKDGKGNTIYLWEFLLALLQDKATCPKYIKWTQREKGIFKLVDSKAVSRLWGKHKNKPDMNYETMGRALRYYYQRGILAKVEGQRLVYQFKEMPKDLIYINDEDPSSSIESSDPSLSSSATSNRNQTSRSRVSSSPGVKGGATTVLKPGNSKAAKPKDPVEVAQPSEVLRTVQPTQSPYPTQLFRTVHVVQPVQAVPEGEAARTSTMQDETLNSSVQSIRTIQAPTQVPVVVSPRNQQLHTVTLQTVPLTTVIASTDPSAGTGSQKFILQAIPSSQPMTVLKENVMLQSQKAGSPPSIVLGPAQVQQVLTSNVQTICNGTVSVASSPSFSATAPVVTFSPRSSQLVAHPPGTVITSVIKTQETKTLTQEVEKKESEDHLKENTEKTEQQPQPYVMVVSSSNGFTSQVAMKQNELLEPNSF
Procedure, shortened: as §1

EHF = molecular target: T5, EHF (Homo sapiens, UniProt Q9NZC4 1-300)
T5 sequence: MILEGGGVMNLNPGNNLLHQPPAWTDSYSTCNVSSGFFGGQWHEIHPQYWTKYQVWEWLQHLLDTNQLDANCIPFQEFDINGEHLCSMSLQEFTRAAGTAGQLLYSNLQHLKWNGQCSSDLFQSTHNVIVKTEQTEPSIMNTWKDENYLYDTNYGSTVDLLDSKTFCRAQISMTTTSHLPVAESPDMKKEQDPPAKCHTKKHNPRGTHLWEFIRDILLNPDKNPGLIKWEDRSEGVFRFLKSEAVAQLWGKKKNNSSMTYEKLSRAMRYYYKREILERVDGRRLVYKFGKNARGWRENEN
Procedure, shortened: as §1

SPI1 = SPI1 (Homo sapiens, UniProt P17947 1-270)
Procedure, shortened: as §1

SPIB = SPIB (Homo sapiens, UniProt Q01892 1-262)
Sequence of SPIB (Q01892 whole entry): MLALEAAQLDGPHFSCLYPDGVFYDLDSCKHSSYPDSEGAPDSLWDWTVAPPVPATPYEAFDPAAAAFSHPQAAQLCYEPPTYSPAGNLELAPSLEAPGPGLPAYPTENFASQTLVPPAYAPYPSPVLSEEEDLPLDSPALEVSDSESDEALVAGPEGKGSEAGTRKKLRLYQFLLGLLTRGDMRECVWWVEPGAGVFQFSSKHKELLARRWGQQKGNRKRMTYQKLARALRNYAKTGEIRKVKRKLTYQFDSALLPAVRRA
Procedure, shortened: as §1

ELK3 = molecular target: T6, ELK3 (Homo sapiens, UniProt P41970 1-407)
T6 sequence: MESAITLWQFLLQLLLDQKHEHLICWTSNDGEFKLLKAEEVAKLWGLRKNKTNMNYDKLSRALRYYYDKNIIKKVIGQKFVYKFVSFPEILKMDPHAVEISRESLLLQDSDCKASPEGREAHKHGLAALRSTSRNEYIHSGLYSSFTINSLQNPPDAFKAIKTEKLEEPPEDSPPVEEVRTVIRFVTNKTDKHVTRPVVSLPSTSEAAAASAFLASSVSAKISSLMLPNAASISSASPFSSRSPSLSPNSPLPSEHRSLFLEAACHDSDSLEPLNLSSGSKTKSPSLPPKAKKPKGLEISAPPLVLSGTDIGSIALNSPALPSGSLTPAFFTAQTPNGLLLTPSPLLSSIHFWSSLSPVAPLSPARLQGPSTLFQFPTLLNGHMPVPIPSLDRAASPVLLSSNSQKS
Procedure, shortened: as §1

Row | Sequence | binding signal (FLI1) | binding signal (ELK1) | binding signal (GABPA) | binding signal (ERG) | binding signal (ELF1) | binding signal (EHF) | binding signal (SPI1) | binding signal (SPIB) | binding signal (ELK3)
1 | CTACGG | 1.19 fold enrichment (6-mer frequency, TF over GST control) | 1.27 fold enrichment (6-mer frequency, TF over GST control) | 1.22 fold enrichment (6-mer frequency, TF over GST control) | 1.21 fold enrichment (6-mer frequency, TF over GST control) | 1.29 fold enrichment (6-mer frequency, TF over GST control) | 1.31 fold enrichment (6-mer frequency, TF over GST control) | 1.24 fold enrichment (6-mer frequency, TF over GST control) | 1.28 fold enrichment (6-mer frequency, TF over GST control) | 1.24 fold enrichment (6-mer frequency, TF over GST control)
2 | TACTCC | 1.3 fold enrichment (6-mer frequency, TF over GST control) | 1.2 fold enrichment (6-mer frequency, TF over GST control) | 1.49 fold enrichment (6-mer frequency, TF over GST control) | 1.35 fold enrichment (6-mer frequency, TF over GST control) | 1.37 fold enrichment (6-mer frequency, TF over GST control) | 1.26 fold enrichment (6-mer frequency, TF over GST control) | 1.24 fold enrichment (6-mer frequency, TF over GST control) | 1.23 fold enrichment (6-mer frequency, TF over GST control) | 1.44 fold enrichment (6-mer frequency, TF over GST control)
3 | CCTCGA | 1.33 fold enrichment (6-mer frequency, TF over GST control) | 1.26 fold enrichment (6-mer frequency, TF over GST control) | 1.31 fold enrichment (6-mer frequency, TF over GST control) | 1.3 fold enrichment (6-mer frequency, TF over GST control) | 1.27 fold enrichment (6-mer frequency, TF over GST control) | 1.37 fold enrichment (6-mer frequency, TF over GST control) | 1.26 fold enrichment (6-mer frequency, TF over GST control) | 1.25 fold enrichment (6-mer frequency, TF over GST control) | 1.18 fold enrichment (6-mer frequency, TF over GST control)
4 | ATTAAA | 1.14 fold enrichment (6-mer frequency, TF over GST control) | 1.1 fold enrichment (6-mer frequency, TF over GST control) | 1.16 fold enrichment (6-mer frequency, TF over GST control) | 1.09 fold enrichment (6-mer frequency, TF over GST control) | 1.2 fold enrichment (6-mer frequency, TF over GST control) | 1.14 fold enrichment (6-mer frequency, TF over GST control) | 1.13 fold enrichment (6-mer frequency, TF over GST control) | 1.19 fold enrichment (6-mer frequency, TF over GST control) | 1.16 fold enrichment (6-mer frequency, TF over GST control)
5 | TCCATG | 1.17 fold enrichment (6-mer frequency, TF over GST control) | 1.18 fold enrichment (6-mer frequency, TF over GST control) | 1.1 fold enrichment (6-mer frequency, TF over GST control) | 1.09 fold enrichment (6-mer frequency, TF over GST control) | 1.11 fold enrichment (6-mer frequency, TF over GST control) | 1.17 fold enrichment (6-mer frequency, TF over GST control) | 1.1 fold enrichment (6-mer frequency, TF over GST control) | 1.13 fold enrichment (6-mer frequency, TF over GST control) | 1.24 fold enrichment (6-mer frequency, TF over GST control)
6 | GGTATT | 1.2 fold enrichment (6-mer frequency, TF over GST control) | 1.17 fold enrichment (6-mer frequency, TF over GST control) | 1.23 fold enrichment (6-mer frequency, TF over GST control) | 1.24 fold enrichment (6-mer frequency, TF over GST control) | 1.18 fold enrichment (6-mer frequency, TF over GST control) | 1.19 fold enrichment (6-mer frequency, TF over GST control) | 1.16 fold enrichment (6-mer frequency, TF over GST control) | 1.2 fold enrichment (6-mer frequency, TF over GST control) | 1.15 fold enrichment (6-mer frequency, TF over GST control)
7 | TTTCAT | 1.11 fold enrichment (6-mer frequency, TF over GST control) | 1.09 fold enrichment (6-mer frequency, TF over GST control) | 1.22 fold enrichment (6-mer frequency, TF over GST control) | 1.15 fold enrichment (6-mer frequency, TF over GST control) | 1.18 fold enrichment (6-mer frequency, TF over GST control) | 1.17 fold enrichment (6-mer frequency, TF over GST control) | 1.14 fold enrichment (6-mer frequency, TF over GST control) | 1.22 fold enrichment (6-mer frequency, TF over GST control) | 1.15 fold enrichment (6-mer frequency, TF over GST control)
